RE007 growth inh: qHTS Assay for Inhibitors of the HIV-1 protein Vpr. 360,000 compounds, 0.21% hits. Potency, µM (series often up to 92.2 µM), actives largely listed as inhibitors. S. pombe RE007 Vpr strain, BacTiter-Glo ATP luminescence, 24 h. AID 651644, 2012; active means well fitted falling curve with a large enough effect; inconclusive means small, poorly fitted or top-dose-only effect; inactive means no such curve, though single readings can be large or run the other way; further: nearly all actives have a fitted effect of over 50% in size
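Fission yeast strain RE007, carrying one chromosomally integrated HIV-1 vpr copy, was seeded at OD 0.01 in PMG+AL medium with 23 nL pinned compound. After 24 h at 30 °C and 99% humidity, viability was read by BacTiter-Glo luminescence.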
NS1 inh: qHTS Assay for Inhibitors of Influenza NS1 Protein Function. 270,000 compounds, 0.4% hits. Potency, µM (highest dose often 46.1 µM); calls by dose curve; further: actives are rising curves; nearly all actives have a fitted effect of over 50% in size
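Read-out: OD600 growth recovery of NS1-expressing budding yeast. Cells grown overnight at 30C in -URA glucose medium, washed, resuspended and diluted 1:100 in 2% galactose assay medium, pH 6.0. Same strain lacking NS1 served as positive control.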
SARS PLP yeast: qHTS of Yeast-based Assay for SARS-CoV PLP; S. cerevisiae expressing SARS-CoV PLpro, growth rescue; Potency, µM (top dose mostly 32.9 µM), hits mostly activators; 330,000 compounds, 0.19% hits; calls by dose curve; further: nearly all actives have a fitted effect of over 55% in size
Pf growth 48h: Primary qHTS for delayed death inhibitors of the malarial parasite plastid, 48 hour incubation; P. falciparum luciferase growth in erythrocytes, 48 h; AID 504832, 2011; 310,000 compounds, 5.9% hits; Potency, µM (doses to about 28.7 µM), most hits filed as inhibitors
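A one-generation exposure of luciferase-tagged malaria parasites in RPMI 1640/Albumax erythrocyte culture, 37 C and 5% CO2. Inhibition is inferred from decreased luminescence after adding detection reagent.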
Pf growth 96h: Primary qHTS for delayed death inhibitors of the malarial parasite plastid, 96 hour incubation; P. falciparum luciferase reporter growth, 96 h; Potency, µM (series often up to 28.7 µM), hits mostly inhibitors; 320,000 compounds, 6.9% hits
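Parasite growth measured via integrated firefly luciferase reporter in P. falciparum. Infected erythrocytes at 2% hematocrit, 0.05% parasitemia final were treated 96 hours at 37 C under 5% CO2, and luminescence was read.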
A number is an active result; . = inactive; ? = inconclusive; / = no result shown; [ ] = remark or other dose. Sampled rows, rich in hits. Any-hit rate of the full collection: about 9.5%. Unless noted, the call rests on the fitted dose curve; in most records, active means well fitted inhibition curve with a large enough effect; inconclusive means small, poorly fitted or top-dose-only effect, or another doubt; inactive means no such curve, though single readings can be large or run the other way.

SMILES | RE007 growth inh | NS1 inh | SARS PLP yeast | Pf growth 48h | Pf growth 96h
COc1ccc(CN2C(=O)c3ccccc3C2C(=O)NCCc2ccccc2)c(OC)c1 (stereo not given) | . | / | . | ? | 8.3µM
O=C(NNS(=O)(=O)c1ccccc1)C(O)(c1ccccc1)c1ccccc1 | . | . | . | . | .
CCOc1ccc(C(C(=O)NCC2CCCO2)N(Cc2cccs2)C(=O)c2snc(C(N)=O)c2N)cc1 (stereo not given) | . | . | . | 13.1µM | ?
CCOC(=O)c1sc2nc3c(SCCC#N)cc(C(=O)c4cc(F)ccc4O)cn3c(=O)c2c1C | . | . | . | 0.83µM | 0.83µM
CC(=O)C1=CCC(c2ccccc2)N(S(=O)(=O)c2ccc(Cl)cc2)C1 (stereo not given) | . | / | / | / | /
Cc1ccc(-n2ncc3c2CCCC3NC(=O)CCCN2CCCC2=O)cc1C (stereo not given) | . | . | . | ? | 4.7µM
Cc1ccc(-n2c(SCC(=O)NCCN3C(=O)CSC3=O)nnc2-c2ccccc2F)cc1 | . | . | . | . | 14.7µM
Cc1ccc(Cc2c(-c3ccc(F)cc3)nc3ccc(Cl)cn23)cc1 | . | / | / | / | /
CC(=O)n1cc([C@H]2C=C(C(=O)NCc3ccccc3)O[C@@H](OCc3ccc(CO)cc3)C2)c2ccccc21 | . | ? | . | ? | 2.08µM
COc1cc2c(cc1OC)CN(S(=O)(=O)c1cccs1)CC2 | . | . | . | . | .
CCOC(=O)c1ccc(N=C2SC(C(=O)NC)CC(=O)N2Cc2ccc(F)cc2)cc1 (stereo not given) | . | / | . | . | 1.7µM
CSCCNCc1c(C(=O)N2CCOCC2)nc2c(C)cccn12 | . | . | . | . | ?
CN(C)CC1CCC/C(=C\c2ccc(OC(=O)c3ccc(Cl)cc3)cc2)C1=O (stereo not given) | . | / | / | / | /
CCC/C=N/Nc1nc2ccccc2s1 | . | . | . | . | 2.6µM
CCC(C)NC(=O)CCC(=O)Nc1ccc2nc(N3CC(C)CC(C)C3)cc(C)c2c1 (stereo not given) | . | / | . | 9.28µM | 5.86µM
O=C(c1ccc(F)cc1)C(CCCCCC(CN1CCOCC1)C(=O)c1ccc(F)cc1)CN1CCOCC1 (stereo not given) | . | . | . | ? | 9.3µM
CCOC(=O)[C@]12CCC=C1N(Cc1ccccc1)C(=O)[C@H](CC(=O)NCC13CC4CC(CC(C4)C1)C3)C2 | . | / | / | / | /
O=c1cc(Nc2ccc3c(c2)OCCO3)[nH]c(=O)n1C1CCCCC1 | . | . | . | 2.1µM | .
CCN(Cc1ccccc1)S(=O)(=O)c1ccc(C(=O)N(CCCN(C)C)c2nc3c(C)c(C)ccc3s2)cc1 | . | / | . | ? | ?
Cc1ccn2c(=O)nc(SCC(=O)N3CCCCC3)nc2c1 | . | / | . | . | ?
CCOC(=O)N1CCN(Cc2cc(=O)oc3cc4c(cc23)CCC4)CC1 | . | . | . | ? | 4.65µM
CN(CC(=O)NCc1ccccc1F)S(=O)(=O)c1ccc(Cl)cc1 | . | . | . | . | .
CCCc1cc(-c2[nH]ncc2-c2ccc(C(=O)OCC)o2)c(O)cc1O | . | ? | . | 6.6µM | .
Cc1c2c(nc3ccccc13)CCC(C(C)(C)C)C2 (stereo not given) | . | / | . | . | .[5.75 µM]
Cc1ccc(NCC(=O)c2ccccc2)cc1Cl | . | . | . | ? | ?
SMILES | RE007 growth inh | NS1 inh | SARS PLP yeast | Pf growth 48h | Pf growth 96h
CCOc1ccc(N(CC(=O)N2CCCCCC2)S(=O)(=O)c2ccc(F)cc2)cc1 | . | . | . | . | .
CC1CCN(C2=C(NS(=O)(=O)c3ccccc3)C(=O)c3ccccc3C2=O)CC1 | . | . | . | ? | ?
CCS(=O)(=O)N1CCN(C(=O)c2ccc3nc(C)c(N(C)C(=O)CCc4ccccc4)n3c2)CC1 | .[18.4 µM] | / | / | / | /
CCCCN(C(=O)c1cccc(S(=O)(=O)N(C)c2ccc(C)cc2)c1)c1c(N)n(CCCC)c(=O)[nH]c1=O | . | / | . | 0.37µM | ?
CCN(CC)c1cc(C)c2cc(NC(=O)CNC(C)=O)ccc2n1 | . | ? | . | . | .
COc1ccccc1Nc1nn2c(=O)c3ccc(C(=O)N4CCCC(C)C4)cc3nc2s1 (stereo not given) | . | . | . | 8.3µM | .
O=C(Cn1cc([N+](=O)[O-])nc1[N+](=O)[O-])N1CCN(c2ccccc2)CC1 | . | . | . | 0.74µM | .
COc1ccc(-c2nn(Cc3ccccc3)cc2C(=O)N2CCN(c3ccccn3)CC2)cc1OC | . | / | . | ? | ?
O=[N+]([O-])c1ccc(NN=Cc2ccccc2O)nc1 | . | / | / | / | /
CC1CN(C(=O)CSc2nnc(-c3ccncc3)n2-c2ccccc2)CC(C)O1 (stereo not given) | . | . | . | . | 10µM
COc1ccc(S(=O)(=O)Cc2ccc(C(=O)NC3CCCCCC3)o2)cc1 | . | . | . | . | 7.4µM
Fc1ccc(NC(=S)N/N=C/c2ccc(F)c(F)c2)cc1 | . | / | . | . | ?
O=S(=O)(c1ccccc1)N(CC1CO1)c1ccccc1 (stereo not given) | . | . | . | . | .

Screening results as filed in PubChem.
